Over roughly 33,000 sequences, “e-score” has its median near -0.05; the highest 2% begin near 0.38. This is one part of a sample in which the highest values are shown more often than they occur.
Biological target: T1, SIX1-Q177R homeodomain (human, UniProt Q15475 108-198, Q177R)
T1 sequence: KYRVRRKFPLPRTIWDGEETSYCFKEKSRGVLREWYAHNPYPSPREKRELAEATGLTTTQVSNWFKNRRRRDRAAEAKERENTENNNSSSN
Experiment: universal protein binding microarray; Universal all-10-mer PBM (8x60K, AMADID 030236), 300 nM GST-tagged protein, Alexa Fluor 488 anti-GST; buffer, salt, pH and temperature not stated (as in Berger); high values mean tight binding
Settings: protein: ivt; tags: N-terminal GST; dsDNA, one strand shown
In short: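 After in vitro transcription/translation, GST-tagged homeodomains were quantified against a recombinant GST standard curve by anti-GST western blot. They were then placed in duplicate at 300 nM final concentration on universal 'all 10-mer' protein binding microarrays of 8×60K format.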

Row | Sequence | binding signal [E-score]
1 | ACACAGTG | 0.259 ± 0.0202
2 | ACCCCTAT | 0.172 ± 0.00706
3 | CGTGTAAA | 0.435 ± 0.0253
4 | CCCGAGTC | 0.171 ± 0.0123
5 | AGAGCACC | 0.202 ± 0.0183
6 | CACCACCA | 0.329 ± 0.0106
7 | CAACACCA | 0.4741 ± 0.00414
8 | GTCGTACA | 0.26 ± 0.00478
9 | ACTCCGTG | 0.253 ± 0.00334
10 | TACCTACA | 0.3116 ± 0.00228
11 | CACAACAC | 0.38 ± 0.0127
12 | GGTGTCTA | 0.468 ± 0.0105
13 | ACCCACGC | 0.171 ± 0.00328
14 | TGTATACA | 0.283 ± 0.0331
15 | CCCGTAGG | 0.178 ± 0.00511
16 | GTATCCCA | 0.252 ± 0.00467
17 | CACCTAAG | 0.263 ± 0.00735
18 | CGCCCAGC | 0.161 ± 0.0486
19 | ACCTGACA | 0.228 ± 0.0625
20 | CACCCCAC | 0.355 ± 0.0406
21 | AGGGTAAG | 0.152 ± 0.023
22 | AAGGGGTA | 0.2871 ± 0.000587
23 | CACGCACA | 0.262 ± 0.00327
24 | CACGTGTA | 0.4 ± 0.0127
25 | CAACACTG | 0.323 ± 0.00702

Row | Sequence | binding signal [E-score]
26 | TGGGTACA | 0.29 ± 0.00578
27 | AGCACCTC | 0.178 ± 0.00186
28 | CACTACGA | 0.191 ± 0.00718
29 | ACCTACCC | 0.252 ± 0.0152
30 | GGCTACGA | 0.196 ± 0.00863
31 | ACCGCGGT | 0.187 ± 0.0496
32 | CGTATCCA | 0.159 ± 0.0161
33 | GACCCCTA | 0.203 ± 0.0141
34 | AGGGTGCG | 0.226 ± 0.0208
35 | CCTTTACA | 0.242 ± 0.0698
36 | CGTGTCTA | 0.405 ± 0.0182
37 | AACACATA | 0.17 ± 0.0243
38 | ACCTCAAC | 0.27 ± 0.0213
39 | ATTAACAC | 0.416 ± 0.0363
40 | AACACCGC | 0.47579 ± 0.000382
41 | CGGGGTGC | 0.219 ± 0.0401
42 | TGTAAGAA | 0.294 ± 0.0277
43 | TCGGTGCA | 0.232 ± 0.0114
44 | ACTCCAAG | 0.2 ± 0.00662
45 | AGGCGACA | 0.25 ± 0.0166
46 | CGAACACA | 0.215 ± 0.0469
47 | TACGTACA | 0.18 ± 0.0207
48 | AATGATAC | 0.212 ± 0.0688
49 | ATACCGCA | 0.179 ± 0.00528
50 | GACCCCTC | 0.26 ± 0.015

Row | Sequence | binding signal [E-score]
51 | ACCACGTC | 0.182 ± 0.0198
52 | AGTGTCCA | 0.348 ± 0.00804
53 | ACACCCTG | 0.4727 ± 0.000955
54 | ACACGGGT | 0.4532 ± 0.00279
55 | ACCGAATG | 0.173 ± 0.0343
56 | ATCTTACA | 0.262 ± 0.0268
57 | AAACACGC | 0.336 ± 0.0161
58 | ATACCCCA | 0.254 ± 0.016
59 | ACATGGGT | 0.209 ± 0.0274
60 | ACACCTGG | 0.448 ± 0.00897
61 | CCCCTAAG | 0.172 ± 0.0119
62 | CTACACGA | 0.388 ± 0.00636
63 | ACGCACCG | 0.177 ± 0.0273
64 | CACCCAGG | 0.284 ± 0.0239
65 | GGTGTCCA | 0.48 ± 0.00796
66 | CCGACACC | 0.488 ± 0.0101
67 | TGTCCTAA | 0.241 ± 0.0454
68 | CCGGGGTA | 0.284 ± 0.00939
69 | AATGGTGT | 0.4746 ± 0.00144
70 | ACCCCATC | 0.245 ± 0.00929
71 | AGCACGCA | 0.24 ± 0.0253
72 | AAGTGTTC | 0.285 ± 0.0294
73 | GTGTCACA | 0.462 ± 0.00507
74 | CGTGTGAG | 0.276 ± 0.0289
75 | CACCCCCC | 0.341 ± 0.0318

Row | Sequence | binding signal [E-score]
76 | GCGTAACA | 0.199 ± 0.0107
77 | AACCCACA | 0.157 ± 0.00573
78 | ACGGGGTG | 0.338 ± 0.0174
79 | CAATACCC | 0.218 ± 0.00416
80 | AACTGGTG | 0.364 ± 0.0186
81 | ACCCCTTG | 0.237 ± 0.00827
82 | AAGTAGTG | 0.27 ± 0.0294
83 | GGGGTGCA | 0.273 ± 0.0552
84 | GAGCACAC | 0.262 ± 0.0319
85 | GTGGAGTA | 0.29 ± 0.0112
86 | AGCTACAC | 0.435 ± 0.00848
87 | ACACGCAA | 0.3952 ± 0.00317
88 | ACCGTTGG | 0.2165 ± 0.000431
89 | ACACTCTA | 0.367 ± 0.0161
90 | CGGATCCA | 0.232 ± 0.0264
91 | GTCGAGTA | 0.1983 ± 0.00156
92 | ATCCGAGG | 0.1653 ± 0.000757
93 | CACCGTGA | 0.277
94 | CCTTACAC | 0.439 ± 0.0105
95 | AGTAACAC | 0.424 ± 0.0116
96 | GTGCACAC | 0.271 ± 0.021
97 | GTATCACA | 0.3 ± 0.034
98 | CAAGTACA | 0.207 ± 0.0357
99 | CTCCCGCA | 0.155 ± 0.0331
100 | TGTGTTAA | 0.171 ± 0.00303

Row | Sequence | binding signal [E-score]
101 | CACCACCG | 0.3551 ± 0.000962
102 | CGTGTTGC | 0.333 ± 0.0224
103 | CCCCAATA | 0.153 ± 0.00289
104 | GGATACAC | 0.424 ± 0.00693
105 | ACCCCGGT | 0.298 ± 0.00305
106 | CGTATGAC | 0.199 ± 0.0291
107 | ACACGAAA | 0.302 ± 0.0196
108 | CCGTGTAA | 0.44 ± 0.0102
109 | AAAACACG | 0.321 ± 0.0302
110 | ACACTAAG | 0.337 ± 0.0137
111 | GTGCCAAC | 0.156 ± 0.0339
112 | AAGACCCC | 0.172 ± 0.0514
113 | ACCTACAC | 0.4302 ± 0.00419
114 | GGGGTGAA | 0.154 ± 0.0542
115 | GCGTTTAC | 0.16 ± 0.0218
116 | ATATACCG | 0.15 ± 0.0185
117 | GCGTATCC | 0.176 ± 0.00656
118 | GCTTACAC | 0.437 ± 0.0203
119 | CGGTGCAC | 0.296 ± 0.017
120 | GGAAGACA | 0.155 ± 0.0119
121 | GCACACTA | 0.2
122 | AGGTATAA | 0.17 ± 0.0346
123 | GGCGTACA | 0.283 ± 0.0225
124 | GTGTGCTA | 0.321 ± 0.0179
125 | CGGCACCG | 0.239 ± 0.0344

Row | Sequence | binding signal [E-score]
126 | GAAAACAC | 0.383 ± 0.0136
127 | ACGGTGCA | 0.2931 ± 0.00041
128 | CACGCCGA | 0.194 ± 0.0137
129 | AGGGGTTC | 0.193 ± 0.0251
130 | CGATCACG | 0.173 ± 0.0459
131 | ACACCGAC | 0.475 ± 0.00507
132 | GCACTATA | 0.191 ± 0.0272
133 | ACACGGGG | 0.4516 ± 0.00397
134 | GTATACAC | 0.411 ± 0.00685
135 | CACCTCCG | 0.344 ± 0.00638
136 | CGAAGTAC | 0.174 ± 0.00912
137 | GCCCACCC | 0.229 ± 0.0369
138 | CTATTACA | 0.215 ± 0.023
139 | CCCACACG | 0.2877 ± 0.0011
140 | CCGTGTGC | 0.215 ± 0.0507
141 | AACGCCGT | 0.159 ± 0.0311
142 | GTGTCTTA | 0.3629 ± 0.00242
143 | GGACCCCC | 0.26 ± 0.0595
144 | CACCACAG | 0.322 ± 0.0259
145 | CAGGGTAC | 0.162 ± 0.0178
146 | AGGGTGTC | 0.4879 ± 0.00164
147 | GGGACCCC | 0.211 ± 0.0329
148 | GCAAACAC | 0.351 ± 0.00619
149 | AGCACCCG | 0.262 ± 0.00343
150 | AGGTGCAC | 0.264 ± 0.00684

Row | Sequence | binding signal [E-score]
151 | ATGACCCG | 0.2 ± 0.00637
152 | CCTGACCC | 0.159 ± 0.0403
153 | CACGGCTG | 0.201 ± 0.0155
154 | ACACATAA | 0.18 ± 0.0275
155 | ACGCGTCC | 0.174 ± 0.00808
156 | CCGCGAAA | 0.167 ± 0.0237
157 | CAAGGGTG | 0.252 ± 0.0109
158 | CAACCCCA | 0.173 ± 0.00554
159 | CGTGTGGA | 0.159 ± 0.00165
160 | AGCACCCA | 0.159 ± 0.0296
161 | ACTCCCCA | 0.163 ± 0.025
162 | CGGCTACG | 0.164 ± 0.00561
163 | GCTAACAC | 0.417 ± 0.0145
164 | CCCCGCGG | 0.193 ± 0.0298
165 | GATACCGA | 0.214 ± 0.0181
166 | ATACACTC | 0.369 ± 0.0201
167 | AGTTACAC | 0.449 ± 0.0313
168 | AAGCGACA | 0.229 ± 0.0424
169 | GAAGTGTA | 0.368 ± 0.0537
170 | AGGTGTGC | 0.322 ± 0.019
171 | CCCTCCCA | 0.176 ± 0.0422
172 | GATAACCC | 0.19 ± 0.0215

— paper PMC10668032, “Altered binding affinity of SIX1-Q177R correlates with enhanced WNT5A and WNT pathway effector expression in Wilms tumor”
